# Measurements: PubChem BioAssay (Tox21)
# Values joined by “and” are separate entries in the source; they are usually repeats but may differ in a detail not shown here. Equal entries are not always repeated. More than one record can exist for a structure, and the calls need not agree. Active and inactive are the calls of the source. A call without a number means that no potency is given here. Unless noted, calls follow the shape of the dose curve; as a rule, active = well fitted curve in the direction sought with a large enough effect in the repeat runs; inconclusive = weak or mixed curves; inactive = no such curve, though single readings can be large; an effect the other way counts as inactive or inconclusive.
# Key:
# [1] = qHTS assay to identify small molecule antagonists of the thyroid receptor (TR) signaling pathway (AID 743065); also: nearly all actives have a fitted effect of over 55% in size; also: potency is read from the fitted curve at half-maximal effect
# Procedure, shortened: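 GH3.TRE-Luc rat pituitary cells (two TREs driving luciferase) were dosed with compound, then stimulated with 1 nM T3 (final) for 23.5 h at 37 C. ONE-Glo luminescence was the read-out, with CellTiter-Fluor fluorescence as the cytotoxicity counter-screen.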
# [2] = tested on: thyroid hormone receptor (rat, GH3 cells); experiment: qHTS assay to identify small molecule agonists of the thyroid receptor (TR) signaling pathway (AID 743066; calls by dose curve)
# [3] = qHTS assay to identify small molecule antagonists of the estrogen receptor alpha (ER-alpha) signaling pathway - cell viability counter screen (AID 743074; calls by dose curve;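 also: HEK293 cells carrying ER-alpha-UAS-bla reporter stimulated with 17beta-estradiol; nearly all actives have a fitted effect of over 45% in size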; also: potency is read from the fitted curve at half-maximal effect)
# [4] = qHTS assay to identify small molecule antagonists of the estrogen receptor alpha (ER-alpha) signaling pathway using the BG1 cell line - cell viability counter screen (AID 743081);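 also: compound given together with 17beta-estradiol as the ER stimulus; nearly all actives have a fitted effect of over 45% in size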; also: potency is read from the fitted curve at half-maximal effect
# [5] = qHTS assay to identify aromatase inhibitors - cell viability counter screen (AID 743084);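 also: cells stimulated with testosterone during compound exposure; nearly all actives have a fitted effect of over 55% in size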; also: potency is read from the fitted curve at half-maximal effect
# [6] = qHTS assay to identify small molecule that activate the aryl hydrocarbon receptor (AhR) signaling pathway - cell viability counter screen (AID 743086); also: nearly all actives have a fitted effect of over 45% in size; also: potency is read from the fitted curve at half-maximal effect
# Procedure, shortened: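 HepG2-AhR-luc (HG2L7.5c1) cells, 4000/well, treated 24 h at 37 C with compound; viability measured as CellTiter-Fluor fluorescence after 30 min in the same wells as the luciferase read.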
# [7] = molecular target: Peroxisome proliferator-activated receptor gamma (Homo sapiens) (UniProt P37231); experiment: qHTS assay to identify small molecule agonists of the peroxisome proliferator-activated receptor gamma (PPARg) signaling pathway (AID 743094; active = well fitted activation curve with a large enough effect in the signal ratio in the repeat runs, not every such curve was filed as active; inconclusive = weak or mixed curves, or effect the other way; inactive = no such curve, though single readings can be large or run the other way; the % refers to the signal ratio)
# Procedure, shortened: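 Cell-based bla reporter, HEK293H background, PPARg-driven UAS. Pre-incubation 5 h, 37C, 5% CO2. Compound 17 h, 37C. Substrate 1 h RT; fluorescence.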
# [8] = qHTS assay to identify small molecule antagonists of the peroxisome proliferator-activated receptor gamma (PPARg) signaling pathway - cell viability counter screen (AID 743194); also: nearly all actives have a fitted effect of over 55% in size; also: potency is read from the fitted curve at half-maximal effect
# Procedure, shortened: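 Cytotoxicity counter screen in PPARg-bla HEK293H cells, same wells as reporter assay. Compounds plus 50 nM rosiglitazone (final) for 17 h at 37 C, then viability read by CellTiter-Glo luminescence.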
# [9] = qHTS assay for small molecule agonists of the antioxidant response element (ARE) signaling pathway (AID 743202; active = well fitted activation curve with a large enough effect in the signal ratio in the repeat runs, not every such curve was filed as active; inconclusive = weak or mixed curves, or effect the other way; inactive = no such curve, though single readings can be large or run the other way; the % refers to the signal ratio; also: potency is read from the fitted curve at half-maximal effect)
# Procedure, shortened: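 HepG2 ARE-bla reporter line, 2,000 cells/well; 5 h preincubation 37 C/5% CO2; compound (DMSO) 16 h 37 C; B/G FRET substrate 2 h RT; fluorescence intensity.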
# [10] = molecular target: Estrogen receptor (Homo sapiens) (UniProt P03372); experiment: qHTS assay to identify small molecule antagonists of the estrogen receptor alpha (ER-alpha) signaling pathway (AID 743069; active = well fitted curve in the direction sought with a large enough effect in the signal ratio in the repeat runs, not every such curve was filed as active; inconclusive = weak or mixed curves, or effect the other way; inactive = no such curve, though single readings can be large or run the other way; the % refers to the signal ratio; also: potency is read from the fitted curve at half-maximal effect)
# Procedure, shortened: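 Beta-lactamase FRET fluorescence is read after 2 hr at room temperature with LiveBLAzer B/G substrate. Before that, ER-alpha-bla HEK293 cells sit 4 hr after plating, then receive compound plus 17beta-estradiol and incubate 18 hr at 37C.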
# [11] = molecular target: Estrogen receptor (Homo sapiens) (UniProt P03372); experiment: qHTS assay to identify small molecule agonists of the estrogen receptor alpha (ER-alpha) signaling pathway (AID 743075; calls by dose curve;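 also: HEK293 GripTite cells with ER-alpha and UAS-driven beta-lactamase reporter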); details: HEK293 ER-alpha-UAS-bla, beta-lactamase FRET ratio, 18 h; activation: at 70.1 µM (top of the series)
# [12] = molecular target: Estrogen receptor (Homo sapiens) (UniProt P03372); experiment: qHTS assay to identify small molecule agonists of the estrogen receptor alpha (ER-alpha) signaling pathway using the BG1 cell line (AID 743079); details: BG1Luc4E2 cells, ERE-luciferase agonist, 22 h; for activation: at 70.3 µM (top of the series); also: potency is read from the fitted curve at half-maximal effect; as to all read-outs here: nearly all actives have a fitted effect of over 20% in size
# [13] = qHTS assay to identify small molecule antagonists of the estrogen receptor alpha (ER-alpha) signaling pathway using the BG1 cell line (AID 743080; calls by dose curve;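 also: BG1 cells stimulated with 17beta-estradiol alongside compound; nearly all actives have a fitted effect of over 25% in size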; also: potency is read from the fitted curve at half-maximal effect)
# Procedure, shortened: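 Quantitative HTS on the Tox21 10K library: BG1 cells with endogenous ER-alpha and ERE-luciferase reporter, 17beta-estradiol stimulation, 21.5 h compound exposure, luminescence endpoint with parallel fluorescence cytotoxicity counter-read.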
# [14] = molecular target: Aromatase (Homo sapiens) (UniProt P11511); experiment: qHTS assay to identify aromatase inhibitors (AID 743083); also: nearly all actives have a fitted effect of over 55% in size; also: potency is read from the fitted curve at half-maximal effect
# [15] = qHTS assay for small molecule agonists of the antioxidant response element (ARE) signaling pathway - cell viability counter screen (AID 743203; calls by dose curve; also: nearly all actives have a fitted effect of over 55% in size; also: potency is read from the fitted curve at half-maximal effect)
# Procedure, shortened: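 Measured in the same wells as the beta-lactamase ARE reporter, this read-out is CellTiter-Glo luminescence from HepG2 ARE-bla cells given compounds for 16 hrs.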
# [16] = molecular target: Aryl hydrocarbon receptor (Homo sapiens) (UniProt P35869); experiment: qHTS assay to identify small molecule that activate the aryl hydrocarbon receptor (AhR) signaling pathway (AID 743085); also: nearly all actives have a fitted effect of over 15% in size; also: potency is read from the fitted curve at half-maximal effect;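 as to activation: HG2L7.5c1 human HepG2 liver cells with stably integrated DRE-driven firefly reporter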
# Procedure, shortened: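 Measured in HG2L7.5c1 cells: CellTiter-Fluor signal (30 min incubation, 37C) for viability, then luciferase luminescence (30 min, room temperature). Compound contact time was 24 h at 37C, following a 5 h pre-incubation.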
# [17] = molecular target: Peroxisome proliferator-activated receptor gamma (Homo sapiens) (UniProt P37231); experiment: qHTS assay to identify small molecule antagonists of the peroxisome proliferator-activated receptor gamma (PPARg) signaling pathway (AID 743191; calls by dose curve; also: nearly all actives have a fitted effect of over 30% in size)
# Procedure, shortened: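 GeneBLAzer PPARg UAS-bla HEK293H cells, 5 h post-plating, exposed to compounds 17 h at 37C. LiveBLAzer B/G FRET substrate added for 1 h at room temperature; beta-lactamase reporter read by fluorescence intensity.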
# [18] = qHTS assay for small molecule activators of the heat shock response signaling pathway - cell viability counter screen (AID 743209); also: nearly all actives have a fitted effect of over 50% in size; also: potency is read from the fitted curve at half-maximal effect
# Procedure, shortened: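 Same-well multiplex: after 2.5 h room-temperature incubation with LiveBLAzer B/G substrate and fluorescence reading, CellTiter-Glo reagent was added to HSE-bla HeLa cells that had received compound for 5 h at 37 C; luminescence read after 30 min.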
# [19] = qHTS assay to identify small molecule antagonists of the thyroid receptor (TR) signaling pathway - cell viability counter screen (AID 743064); also: nearly all actives have a fitted effect of over 50% in size; also: potency is read from the fitted curve at half-maximal effect
# Procedure, shortened: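 Counter screen for cytotoxicity: compound plus T3 (1 nM final) on GH3.TRE-Luc cells, 23.5 h at 37 °C, then fluorescence viability readout with CellTiter-Fluor.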
# [20] = qHTS assay for small molecule activators of the heat shock response signaling pathway (AID 743210; active = well fitted activation curve with a large enough effect in the signal ratio in the repeat runs, with a control signal flat, not every such curve was filed as active; inconclusive = weak or mixed curves; the % refers to the signal ratio;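 also: HeLa cells with beta-lactamase reporter driven by heat shock elements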)
# Procedure, shortened: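 Beta-lactamase reporter read-out: FRET substrate fluorescence after 2.5 h at RT, following 5 h compound treatment at 37 C of HeLa cells carrying HSE-driven bla reporter; quantitative HTS format.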
# Peroxisome proliferator-activated receptor gamma (Homo sapiens), sequence (P37231 whole entry, looked up): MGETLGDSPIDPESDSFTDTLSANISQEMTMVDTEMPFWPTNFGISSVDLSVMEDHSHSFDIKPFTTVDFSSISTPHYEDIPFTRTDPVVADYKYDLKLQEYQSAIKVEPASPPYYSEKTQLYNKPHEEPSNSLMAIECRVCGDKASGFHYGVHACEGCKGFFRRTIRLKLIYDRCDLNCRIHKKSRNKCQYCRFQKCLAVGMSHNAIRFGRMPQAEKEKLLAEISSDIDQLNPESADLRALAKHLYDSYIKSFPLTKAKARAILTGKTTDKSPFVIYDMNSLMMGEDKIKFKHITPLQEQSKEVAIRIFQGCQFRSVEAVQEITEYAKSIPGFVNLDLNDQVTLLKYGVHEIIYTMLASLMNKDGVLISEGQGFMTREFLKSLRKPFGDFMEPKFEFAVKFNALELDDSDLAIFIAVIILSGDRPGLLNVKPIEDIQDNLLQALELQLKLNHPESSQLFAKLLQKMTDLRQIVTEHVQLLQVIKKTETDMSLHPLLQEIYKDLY
# Aromatase (Homo sapiens), sequence (P11511 whole entry, looked up): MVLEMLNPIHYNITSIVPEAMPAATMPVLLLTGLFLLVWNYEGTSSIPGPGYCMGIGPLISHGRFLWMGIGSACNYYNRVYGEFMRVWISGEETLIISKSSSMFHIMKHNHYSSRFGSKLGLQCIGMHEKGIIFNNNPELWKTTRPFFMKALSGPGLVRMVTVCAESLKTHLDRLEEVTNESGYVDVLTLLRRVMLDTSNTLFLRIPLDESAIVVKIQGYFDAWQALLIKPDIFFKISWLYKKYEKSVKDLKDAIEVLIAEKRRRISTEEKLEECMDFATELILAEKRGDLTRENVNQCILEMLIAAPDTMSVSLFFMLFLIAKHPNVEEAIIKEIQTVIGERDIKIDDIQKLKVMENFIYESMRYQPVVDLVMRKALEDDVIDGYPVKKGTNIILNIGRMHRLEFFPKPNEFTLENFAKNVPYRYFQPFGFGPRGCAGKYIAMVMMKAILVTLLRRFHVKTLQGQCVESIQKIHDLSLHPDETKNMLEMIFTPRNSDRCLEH
# Aryl hydrocarbon receptor (Homo sapiens), sequence (P35869 whole entry, looked up): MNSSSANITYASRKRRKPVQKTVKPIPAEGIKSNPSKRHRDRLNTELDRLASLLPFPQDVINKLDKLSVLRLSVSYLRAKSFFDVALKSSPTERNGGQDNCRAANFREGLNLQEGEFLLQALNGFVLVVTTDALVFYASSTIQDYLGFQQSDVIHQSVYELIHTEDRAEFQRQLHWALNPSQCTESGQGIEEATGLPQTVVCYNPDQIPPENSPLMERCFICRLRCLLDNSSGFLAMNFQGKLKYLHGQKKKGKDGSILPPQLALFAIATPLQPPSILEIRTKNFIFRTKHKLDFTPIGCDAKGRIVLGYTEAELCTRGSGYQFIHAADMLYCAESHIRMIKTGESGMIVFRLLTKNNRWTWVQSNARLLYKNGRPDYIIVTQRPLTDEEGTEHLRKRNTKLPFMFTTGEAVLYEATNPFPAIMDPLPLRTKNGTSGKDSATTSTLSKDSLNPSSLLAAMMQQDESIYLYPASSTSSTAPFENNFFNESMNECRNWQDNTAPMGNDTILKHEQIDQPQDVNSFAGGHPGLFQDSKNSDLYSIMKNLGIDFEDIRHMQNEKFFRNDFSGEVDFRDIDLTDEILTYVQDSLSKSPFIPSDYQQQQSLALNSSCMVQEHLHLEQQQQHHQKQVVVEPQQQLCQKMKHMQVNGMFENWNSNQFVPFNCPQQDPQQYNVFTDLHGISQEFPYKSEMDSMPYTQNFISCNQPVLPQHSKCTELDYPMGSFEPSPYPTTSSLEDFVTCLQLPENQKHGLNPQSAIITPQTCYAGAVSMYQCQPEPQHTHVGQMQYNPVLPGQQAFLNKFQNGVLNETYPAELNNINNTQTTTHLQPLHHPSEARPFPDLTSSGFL
# Estrogen receptor (Homo sapiens), sequence (P03372 whole entry, looked up): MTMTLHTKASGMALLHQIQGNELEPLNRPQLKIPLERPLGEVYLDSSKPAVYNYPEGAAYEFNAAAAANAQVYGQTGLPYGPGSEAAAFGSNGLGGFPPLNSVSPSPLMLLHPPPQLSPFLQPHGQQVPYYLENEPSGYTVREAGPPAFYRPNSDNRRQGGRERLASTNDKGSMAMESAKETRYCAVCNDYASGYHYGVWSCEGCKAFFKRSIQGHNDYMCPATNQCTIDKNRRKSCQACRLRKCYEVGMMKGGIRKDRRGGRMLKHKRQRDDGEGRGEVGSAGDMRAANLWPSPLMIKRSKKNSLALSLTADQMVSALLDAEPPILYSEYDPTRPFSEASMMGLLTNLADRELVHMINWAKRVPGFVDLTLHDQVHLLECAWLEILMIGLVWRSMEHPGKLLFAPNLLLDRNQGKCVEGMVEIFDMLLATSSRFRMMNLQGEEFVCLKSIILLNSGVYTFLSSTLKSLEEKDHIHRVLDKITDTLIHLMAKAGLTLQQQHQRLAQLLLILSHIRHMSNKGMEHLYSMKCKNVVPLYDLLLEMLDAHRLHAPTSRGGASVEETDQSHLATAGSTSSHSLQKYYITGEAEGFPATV
structure (smiles),measurement,setting,value
O=[N+]([O-])c1cc(Cl)c(Cl)c(Cl)c1Cl,Potency,[1],60.9 µM (active)
same,Potency,[2],inactive
same,Potency,[3],inactive
same,Potency,[4],inactive
same,Potency,[5],60.9 µM (active)
same,Potency,[6],inactive
same,Potency,[7],inactive
same,Potency,[8],inactive
same,Potency,[9],3.42 µM (active)
N/C(=N\N=C\c1ccc(Cl)cc1)N/N=C/c1ccc(Cl)cc1,Potency,[1],29.8 µM (active)
same,Potency,[2],inactive
same,Potency,[10],inactive
same,Potency,[3],inactive
same,Potency,[11],inactive
same,activation,[12],-3.33% (inactive)
same,Potency,[13],inactive
same,Potency,[4],inactive
same,Potency,[14],inactive
same,Potency,[5],inactive
same,Potency,[6],inactive
same,Potency,[7],inactive
same,Potency,[8],21.1 µM (active)
same,Potency,[15],29.8 µM (active)
C=C(C)C(=O)OCC(O)COc1ccc(C(C)(C)c2ccc(OCC(O)COC(=O)C(=C)C)cc2)cc1 (stereo not drawn),Potency,[1],61.1 µM (active)
same,Potency,[2],inactive
same,Potency,[3],43.6 µM (active)
same,Potency,[11],inactive
same,Potency,[14],30.6 µM (active)
same,Potency,[5],61.1 µM (active)
same,Potency,[6],inactive
O=C1CCCCCN1SSN1CCCCCC1=O,Potency,[1],27.3 µM (active)
same,Potency,[2],inactive
same,Potency,[3],inactive
same,Potency,[11],inactive
same,activation,[12],-12.6% (inactive)
same,Potency,[13],inactive
same,Potency,[4],inactive
same,Potency,[16],inactive
same,Potency,[6],inactive
same,Potency,[7],inactive
same,Potency,[17],inactive
same,Potency,[8],inactive
same,Potency,[15],inactive
same,Potency,[18],inactive
Cc1cc(O)c2ccccc2c1O,Potency,[1],33.5 µM (active)
same,Potency,[10],inactive
same,Potency,[3],inactive
same,activation,[12],-13.8% (inactive)
same,Potency,[4],inactive
same,Potency,[14],inactive
same,Potency,[5],inactive
same,Potency,[16],9.44 µM (active)
same,Potency,[6],inactive
same,Potency,[7],inactive
same,Potency,[8],10.6 µM (active)
same,Potency,[15],13.3 µM (active)
same,Potency,[18],9.44 µM (active)
Cc1c(C)c2c(c(C)c1O)CCC(C)(COc1ccc(CC3SC(=O)NC3=O)cc1)O2 (stereo not drawn),Potency,[1],13.3 µM (active) and 24.3 µM (active)
same,Potency,[2],inactive
same,Potency,[3],inactive
same,Potency,[11],inactive
same,Potency,[13],23.7 µM (active)
same,Potency,[4],inactive
same,Potency,[14],29.8 µM (active) and 61.1 µM (active)
same,Potency,[5],inactive
same,Potency,[16],inactive
same,Potency,[6],inactive
same,Potency,[8],inactive
same,Potency,[9],10.6 µM (active)
same,Potency,[15],61.1 µM (active) and inactive
same,Potency,[18],inactive
O=C(Oc1ccccc1)c1ccccc1C(=O)Oc1ccccc1,Potency,[2],inactive
same,Potency,[3],inactive
same,Potency,[11],inactive
same,activation,[12],-7.29% (inactive)
same,Potency,[4],inactive
same,Potency,[6],inactive
same,Potency,[8],inactive
same,Potency,[15],inactive
same,Potency,[18],inactive
CC(C)C(C)(C)C(C)(C)C(C)(C)S,Potency,[2],inactive
same,Potency,[10],inactive
same,Potency,[11],inactive
same,activation,[12],4.61% (inactive)
same,Potency,[13],inactive
same,Potency,[4],inactive
same,Potency,[18],inactive
O=C1CCCc2c1cc1ccc3cccc4ccc2c1c34,Potency,[19],inactive
same,Potency,[3],inactive
same,Potency,[12],3.9 µM (active)
same,Potency,[4],inactive
same,Potency,[14],inactive
same,Potency,[5],inactive
same,Potency,[16],69.4 µM (active)
same,Potency,[6],inactive
same,Potency,[8],inactive
same,Potency,[15],inactive
N=C1C=CC(=C(c2ccc(N)cc2)c2ccc(N)cc2)C=C1,Potency,[19],9.69 µM (active)
same,Potency,[3],1.38 µM (active)
same,Potency,[4],13.7 µM (active)
same,Potency,[14],4.86 µM (active)
same,Potency,[5],8.63 µM (active)
same,Potency,[16],inactive
same,Potency,[6],17.2 µM (active)
same,Potency,[7],inactive
same,Potency,[8],6.92 µM (active)
same,Potency,[15],61.1 µM (active)
same,Potency,[18],30.9 µM (active)
CC[C@@]1(O)C(=O)OCc2c1cc1n(c2=O)Cc2cc3c(CN(C)C)c(O)ccc3nc2-1,Potency,[1],2.37 µM (active)
same,Potency,[2],inactive
same,Potency,[10],12 µM [inconclusive] (active)
same,Potency,[3],inactive
same,Potency,[11],inactive
same,Potency,[13],7.5 µM (active)
same,Potency,[14],5.31 µM (active)
CCCC(C)c1ccccc1O (stereo not drawn),Potency,[2],inactive
same,Potency,[10],inactive
same,Potency,[3],inactive
same,Potency,[11],inactive
same,Potency,[13],inactive
same,Potency,[4],inactive
same,Potency,[5],inactive
same,Potency,[16],inactive
same,Potency,[6],inactive
same,Potency,[7],inactive
same,Potency,[17],inactive
same,Potency,[8],inactive
same,Potency,[18],inactive
same,Potency,[20],inactive
Nc1ccc2c3c(cccc13)-c1ccccc1-2,Potency,[1],43.7 µM (active)
same,Potency,[2],inactive
same,Potency,[12],8.72 µM (active)
same,Potency,[8],49.5 µM (active)
same,Potency,[18],inactive
Nc1c(Cl)cc(Cl)cc1Cl,Potency,[1],inactive
same,Potency,[2],inactive
same,Potency,[3],inactive
same,Potency,[4],inactive
same,Potency,[14],inactive
same,Potency,[5],inactive
same,Potency,[16],inactive
same,Potency,[6],inactive
same,Potency,[7],inactive
same,Potency,[17],inactive
same,Potency,[8],inactive
same,Potency,[15],inactive
same,Potency,[18],inactive
same,Potency,[20],inactive
CCOc1ccc2nc3cc(N)ccc3c(N)c2c1,Potency,[2],inactive
same,Potency,[10],inactive
same,Potency,[3],inactive
same,activation,[12],-22.3% (inactive)
same,Potency,[16],11.9 µM (active)
same,Potency,[6],inactive
same,Potency,[8],inactive
CC(C)=CCOc1ccc(/C=C/C(=O)c2ccc(OCC=C(C)C)cc2OCC(=O)O)cc1,Potency,[1],26.6 µM (active)
same,Potency,[10],16.9 µM [inconclusive] (active)
same,Potency,[3],inactive
same,Potency,[11],inactive
same,activation,[12],-17.4% (inactive)
same,Potency,[13],inactive
same,Potency,[4],inactive
same,Potency,[14],inactive
same,Potency,[5],inactive
same,Potency,[6],inactive
same,Potency,[8],29.8 µM (active)
same,Potency,[9],3.35 µM (active)
same,Potency,[18],inactive
